The source made the active and inactive calls. Where a call stands in place of a potency, no number is given. Calls follow the shape of the full dose curve.

The values that follow come from PubChem BioAssay (Tox21).

The nature of the assay: qHTS assay to identify small molecule agonists of the sonic hedgehog signaling (Shh) pathway (AID 1259368).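 Also: NIH/3T3-derived 3T3Gli1-Luc cells carrying a stable Gli1-driven firefly luciferase reporter; nearly all actives have a fitted effect of over 15% in size.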 To be noted: NIH/3T3 Gli1-Luc reporter, luciferase, 24 h; series mostly up to 92.4 µM. An excerpt:
National Center for Advancing Translational Sciences [NCATS]
NIH Chemical Genomics Center [NCGC]
U.S. Environmental Protection Agency [EPA]
National Institutes of Environmental Health Sciences [NIEHS]
National Toxicology Program [NTP]
The sonic hedgehog (Shh) pathway is essential for normal embryonic development. Dysregulation of the Shh pathway can cause severe developmental defects in organs. Therefore chemicals that interfere with the pathway are potential developmental toxicants. A cell line designated 3T3Gli1-Luc (DMB/OARSA/CFSAN/FDA, Laurel, MD), a NIH/3T3 derived clone containing stably integrated Gli1-Luc reporter is used to detect chemical interference of the Shh pathway, by changes in the expression of the firefly Luc gene under the control of the Gli1 transcriptional response element. This cell line was used to screen Tox21 libraries for identifying and prioritizing the potential developmental toxicants that interfere Shh pathway.
3T3 Gli1-Luc cells were dispensed at 2,000 per well in 5uL of culture medium into white solid bottom 1536-well plates (Greiner Bio-One, Monroe, NC) using a Multidrop Combi (Thermo Scientific, Waltham, MA) dispenser. The assay plates were incubated at 37 C and 5% CO2 for 4hr, and then 23nL of compounds dissolved in DMSO and positive control were transferred using a Pintool station (Wako, San Diego, CA). The assay plates were incubated at 37C and 5% CO2 for 24hr. For luciferase read, 4uL of Amplite Luciferase reporter gene assay reagent (AAT Bioquest, Inc. Sunnyvale, CA) was added to each well of the assay plates using Flying Reagent Dispenser (FRD, Aurora Discovery, San Diego, CA) and incubated at room temperature for 30min. The luminescence signal was measured using a ViewLux plate reader (Perkin Elmer, Shelton, CT).
For orientation: Quantitative high-throughput screening tests each substance at several concentrations.
Regarding `CCOC(=O)OCC`, the Potency entry was “inactive”.
For `CCCCC1C(=O)N(c2ccccc2)N(c2ccc(O)cc2)C1=O` (stereo not given), the Potency entry was “inactive”.
For `Cc1ccnc2ccccc12`, the Potency entry is “inactive”.
Turning to `CCC1(C)CC(=O)NC1=O` (stereo not given), the Potency result was “inactive”.
As to `Oc1ccc(Nc2ccccc2)cc1`, the Potency result is “inactive”.
On to `CC(C)c1nnc2ccc(-c3ocnc3-c3cc(F)ccc3F)cn12`, for which the Potency result is “inactive”.
Turning to `CCCC1C(CC)=CC(CC)=CN1c1ccccc1` (stereo not given), the Potency result was “inactive”.
In the case of `CCCOC(=O)c1ccc(N)cc1`, the Potency result is “inactive”.
As for `CC(C)(C)CC(C)(C)c1ccc(OCCO)cc1`, the Potency entry was “inactive”.
Same read-out and setting: as for `C/C=C(\C)C(=O)OCCC(C)CCC=C(C)C` (stereo not given), the entry is “inactive”.
For `CC1=C(C=O)C(C)(C)CCC1`, the Potency entry is “inactive”.
As to `CN1CCN(c2c(F)cc3c(=O)c(C(=O)O)cn4c3c2OCN4C)CC1`, the activity change was -1.02% [at 18.9 µM, hits give high values] (inactive).
Consider `CC(=O)OCC(=O)[C@@]12OC(C)(C)O[C@@H]1C[C@H]1[C@@H]3C[C@H](F)C4=CC(=O)C=C[C@]4(C)[C@@]3(F)[C@@H](O)C[C@@]12C`, for which the Potency entry is “inactive”.
For the compound `Nc1nccs1`, the Potency result was “inactive”.
In the case of `CCOC(=O)C(C)Oc1ccc(Oc2nc3ccc(Cl)cc3o2)cc1` (stereo not given), the Potency entry was “inactive”.
For `CC(=O)Nc1ccc(N)cc1`, the Potency result was “inactive”.
Still for that read-out and setting: as for `O=C(N/N=C/c1ccc([N+](=O)[O-])o1)c1ccc(O)cc1`, the entry is “inactive”; as for `CC(Cl)C(Cl)Cl` (stereo not given), “inactive”.
On the same count and under the same terms, the entry for `CCOC(=O)c1ccccc1OC` is “inactive”; for `c1cnc2c(n1)CCCC2` it is “inactive”; for `C1COCO1` it is “inactive”.
As to `C[Si]1(C)O[Si](C)(C)O[Si](C)(C)O1`, the Potency entry was “inactive”.
Still for that read-out and setting: the entry for `CN(C)C(=O)Nc1ccc(Oc2ccc(Cl)cc2)cc1` is “inactive”; for `O=C(O)c1cccc(O)c1` it is “inactive”.
Consider `COc1cc2ncnc(Nc3ccc(F)c(Cl)c3)c2cc1OCCCN1CCOCC1`, for which the Potency result is “inactive”.
The same measure, in the same setting: as for `CCn1cc(C(=O)O)c(=O)c2cc(F)c(N3CCNCC3)nc21`, the entry is “inactive”; as for `Nc1nc(Cl)nc2c1ncn2[C@@H]1O[C@H](CO)[C@@H](O)[C@@H]1F`, “inactive”; as for `NC(=O)Cn1c(=O)cc(CCN2CCN(c3nccc4sccc34)CC2)c2ccc(F)cc21`, “inactive”.
On the same count and under the same terms, the entry for `CCC(C(=O)OCCOCCN(CC)CC)c1ccccc1` (stereo not given) is “inactive”; for `COC(=O)CC(=O)C(C)(C)C` it is “inactive”.
In the case of `CCOC(=O)c1ccccc1C`, the Potency result was “inactive”.
As to `CCCCCCCCCCOS(=O)(=O)O`, the Potency result was “inactive”.
For the compound `COc1cc2c(N3CCN(C(=O)Nc4ccc(OC(C)C)cc4)CC3)ncnc2cc1OCCCN1CCCCC1`, the Potency entry was “inactive”.
Turning to `COCCOC(=O)C1=C(C)NC(C)=C(C(=O)OC/C=C/c2ccccc2)C1c1cccc([N+](=O)[O-])c1` (stereo not given), the Potency result was “inactive”.
As to `O=C(Nc1ccc([N+](=O)[O-])cc1)Nc1ccc([N+](=O)[O-])cc1`, the Potency entry is “inactive”.
On to `CNC(=O)N(c1ccccc1)c1ccccc1`, for which the Potency result is “inactive”.
Take `CCCCC(=O)O[C@]1(C(=O)CO)CC[C@H]2[C@@H]3CCC4=CC(=O)CC[C@]4(C)[C@H]3[C@@H](O)C[C@@]21C`: the Potency entry was “inactive”.
With `CCCCCCCC/C=C\CCCCCCCC(=O)OC`, the Potency result was “inactive”.
For `CCc1cccc(N(C)C(N)=Nc2cccc3ccccc23)c1`, the Potency entry is “inactive”.
Turning to `CCn1nc(C)c2c1C(=O)NCC(c1ccc(O)cc1)=N2`, the Potency entry is “inactive”.
